# Reference: the supplement of paper PMC8728848
# About 410 targets per protein were measured; listed, in parts, are those with the strongest signals and a random draw of the rest.
# B1: Gal 1 (Mus musculus), P16045 (protein)
# chain: MACGLVASNLNLKPGECLKVRGEVASDAKSFVLNLGKDSNNLCLHFNPRFNAHGDANTIVCNTKEDGTWGTEHREPAFPFQPGSITEVCITFDQADLTIKLPDGHEFKFPNRLNMEAINYMAADGDFKIKCVAFE
# What was measured:
# Assay in all cases: glycan array binding signal (z-score within array); higher = stronger binding
# Conditions in all cases: glycan notation: IUPAC condensed, linker removed
# [1] = target: Gal(b1-4)GlcNAc(b1-3)Gal(b1-4)GlcNAc(b1-3)Gal(b1-4)GlcNAc(b1-2)Man(a1-3)[Gal(b1-4)GlcNAc(b1-3)Gal(b1-4)GlcNAc(b1-3)Gal(b1-4)GlcNAc(b1-2)Man(a1-6)]Man(b1-4)GlcNAc(b1-4)[Fuc(a1-6)]GlcNAc
# Procedure, shortened: (§1)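 The Consortium for Functional Glycomics database supplied 3228 glycan arrays, of which those lacking an available protein sequence were dropped. The binding signal, a within-array Z-score, was averaged across arrays of the same protein sequence and across linkers. Negative scores can be read as non-binding.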
# [2] = target: Gal(b1-4)GlcNAc(b1-3)Gal(b1-4)GlcNAc(b1-3)Gal(b1-4)GlcNAc(b1-2)[Gal(b1-4)GlcNAc(b1-3)Gal(b1-4)GlcNAc(b1-3)Gal(b1-4)GlcNAc(b1-6)]Man(a1-6)[Gal(b1-4)GlcNAc(b1-3)Gal(b1-4)GlcNAc(b1-3)Gal(b1-4)GlcNAc(b1-2)Man(a1-3)]Man(b1-4)GlcNAc(b1-4)[Fuc(a1-6)]GlcNAc
# Procedure, shortened: as §1
# [3] = target: Gal(b1-4)GlcNAc(b1-3)Gal(b1-4)GlcNAc(b1-3)Gal(b1-4)GlcNAc(b1-3)Gal(b1-4)GlcNAc(b1-2)Man(a1-3)[Gal(b1-4)GlcNAc(b1-3)Gal(b1-4)GlcNAc(b1-3)Gal(b1-4)GlcNAc(b1-3)Gal(b1-4)GlcNAc(b1-2)Man(a1-6)]Man(b1-4)GlcNAc(b1-4)GlcNAc
# Procedure, shortened: as §1
# [4] = target: Gal(b1-4)GlcNAc(b1-3)Gal(b1-4)GlcNAc(b1-3)Gal(b1-4)GlcNAc(b1-3)Gal(b1-4)GlcNAc(b1-2)[Gal(b1-4)GlcNAc(b1-3)Gal(b1-4)GlcNAc(b1-3)Gal(b1-4)GlcNAc(b1-3)Gal(b1-4)GlcNAc(b1-6)]Man(a1-6)[Gal(b1-4)GlcNAc(b1-3)Gal(b1-4)GlcNAc(b1-3)Gal(b1-4)GlcNAc(b1-3)Gal(b1-4)GlcNAc(b1-2)Man(a1-3)]Man(b1-4)GlcNAc(b1-4)[Fuc(a1-6)]GlcNAc
# Procedure, shortened: as §1
# [5] = target: Gal(b1-4)GlcNAc(b1-3)Gal(b1-4)GlcNAc(b1-3)Gal(b1-4)GlcNAc(b1-3)Gal(b1-4)GlcNAc(b1-3)Gal(b1-4)GlcNAc(b1-2)[Gal(b1-4)GlcNAc(b1-3)Gal(b1-4)GlcNAc(b1-3)Gal(b1-4)GlcNAc(b1-3)Gal(b1-4)GlcNAc(b1-3)Gal(b1-4)GlcNAc(b1-6)]Man(a1-6)[Gal(b1-4)GlcNAc(b1-3)Gal(b1-4)GlcNAc(b1-3)Gal(b1-4)GlcNAc(b1-3)Gal(b1-4)GlcNAc(b1-3)Gal(b1-4)GlcNAc(b1-2)Man(a1-3)]Man(b1-4)GlcNAc(b1-4)[Fuc(a1-6)]GlcNAc
# Procedure, shortened: as §1
# [6] = target: Gal(b1-4)GlcNAc(b1-6)[Gal(b1-4)GlcNAc(b1-3)]GalNAc
# Procedure, shortened: as §1
# Gal3S(b1-3)GlcNAc = target: Gal3S(b1-3)GlcNAc
# Procedure, shortened: as §1
# Gal3S(b1-4)Glc6S = target: Gal3S(b1-4)Glc6S
# Procedure, shortened: as §1
# [7] = target: Gal3S(b1-4)[Fuc(a1-3)]GlcNAc6S
# Procedure, shortened: as §1
# GalNAc(b1-4)GlcNAc6S = target: GalNAc(b1-4)GlcNAc6S
# Procedure, shortened: as §1
# [8] = target: GlcNAc(a1-4)Gal(b1-4)GlcNAc(b1-3)Gal(b1-4)GlcNAc(b1-3)Gal(b1-4)GlcNAc
# Procedure, shortened: as §1
# [9] = target: GlcNAc(a1-4)Gal(b1-4)GlcNAc(b1-3)Gal(b1-4)[Fuc(a1-3)]GlcNAc(b1-3)Gal(b1-4)[Fuc(a1-3)]GlcNAc
# Procedure, shortened: as §1
# GlcNAc(b1-3)Fuc = target: GlcNAc(b1-3)Fuc
# Procedure, shortened: as §1
# [10] = target: GlcNAc(b1-3)Gal(b1-4)GlcNAc(b1-3)Gal(b1-4)GlcNAc(b1-2)Man(a1-3)[GlcNAc(b1-3)Gal(b1-4)GlcNAc(b1-3)Gal(b1-4)GlcNAc(b1-2)Man(a1-6)]Man(b1-4)GlcNAc(b1-4)[Fuc(a1-6)]GlcNAc
# Procedure, shortened: as §1
# GlcNAc(b1-3)GalNAc = target: GlcNAc(b1-3)GalNAc
# Procedure, shortened: as §1
# [11] = target: GlcNAc(b1-3)[GlcNAc(b1-6)]GalNAc
# Procedure, shortened: as §1
# Man(a1-6)Man = target: Man(a1-6)Man
# Procedure, shortened: as §1
# [12] = target: Neu5Ac(a2-3)Gal(b1-3)[Neu5Ac(a2-3)Gal(b1-4)]GlcNAc
# Procedure, shortened: as §1
# [13] = target: Neu5Ac(a2-3)Gal(b1-4)GlcNAc
# Procedure, shortened: as §1
# [14] = target: Neu5Ac(a2-3)Gal(b1-4)GlcNAc(b1-3)Gal(b1-4)GlcNAc(b1-2)Man(a1-3)[Neu5Ac(a2-3)Gal(b1-4)GlcNAc(b1-3)Gal(b1-4)GlcNAc(b1-2)Man(a1-6)]Man(b1-4)GlcNAc(b1-4)GlcNAc
# Procedure, shortened: as §1
# [15] = target: Neu5Ac(a2-3)Gal(b1-4)[Fuc(a1-3)]GlcNAc(b1-3)Gal(b1-4)[Fuc(a1-3)]GlcNAc(b1-3)Gal(b1-4)[Fuc(a1-3)]GlcNAc
# Procedure, shortened: as §1
# [16] = target: Neu5Ac(a2-3)Gal6S(b1-4)GlcNAc
# Procedure, shortened: as §1
# [17] = target: Neu5Ac(a2-3)[Neu5Ac(a2-6)]GalNAc
# Procedure, shortened: as §1
# [18] = target: Neu5Ac(a2-6)Gal(b1-4)GlcNAc(b1-2)Man(a1-3)[Neu5Ac(a2-3)Gal(b1-4)GlcNAc(b1-2)Man(a1-6)]Man(b1-4)GlcNAc(b1-4)GlcNAc
# Procedure, shortened: as §1
# [19] = target: Neu5Ac(a2-6)Gal(b1-4)GlcNAc(b1-3)Gal(b1-4)GlcNAc
# Procedure, shortened: as §1
# [20] = target: Neu5Ac(a2-6)Gal(b1-4)GlcNAc(b1-3)Gal(b1-4)GlcNAc(b1-3)[Neu5Ac(a2-6)Gal(b1-4)GlcNAc(b1-3)Gal(b1-4)GlcNAc(b1-6)]GalNAc
# Procedure, shortened: as §1
# [21] = target: Neu5Ac(a2-6)Gal(b1-4)GlcNAc(b1-6)[Gal(b1-3)GlcNAc(b1-3)]Gal(b1-4)Glc
# Procedure, shortened: as §1
# [22] = target: Neu5Ac(a2-6)GlcNAc(b1-4)GlcNAc
# Procedure, shortened: as §1
# Neu5Ac(a2-8)Neu5Ac = target: Neu5Ac(a2-8)Neu5Ac
# Procedure, shortened: as §1
# [23] = target: Neu5Ac(a2-8)Neu5Ac(a2-8)Neu5Ac(a2-3)Gal(b1-4)Glc
# Procedure, shortened: as §1
# [24] = target: Neu5Ac(a2-8)Neu5Ac(a2-8)Neu5Ac(a2-3)[GalNAc(b1-4)]Gal(b1-4)Glc
# Procedure, shortened: as §1
binder,measurement,setting,value
B1,glycan array binding signal (z-score),[1],2.53
same,glycan array binding signal (z-score),[2],3.89
same,glycan array binding signal (z-score),[3],2.54
same,glycan array binding signal (z-score),[4],3.42
same,glycan array binding signal (z-score),[5],3.46
same,glycan array binding signal (z-score),[6],-0.011
same,glycan array binding signal (z-score),Gal3S(b1-3)GlcNAc,2.76
same,glycan array binding signal (z-score),Gal3S(b1-4)Glc6S,0.672
same,glycan array binding signal (z-score),[7],2.69
same,glycan array binding signal (z-score),GalNAc(b1-4)GlcNAc6S,-0.452
same,glycan array binding signal (z-score),[8],-0.404
same,glycan array binding signal (z-score),[9],-0.015
same,glycan array binding signal (z-score),GlcNAc(b1-3)Fuc,-0.43
same,glycan array binding signal (z-score),[10],-0.19
same,glycan array binding signal (z-score),GlcNAc(b1-3)GalNAc,-0.094
same,glycan array binding signal (z-score),[11],-0.292
same,glycan array binding signal (z-score),Man(a1-6)Man,0.23
same,glycan array binding signal (z-score),[12],0.068
same,glycan array binding signal (z-score),[13],-0.256
same,glycan array binding signal (z-score),[14],1.31
same,glycan array binding signal (z-score),[15],-0.083
same,glycan array binding signal (z-score),[16],-0.411
same,glycan array binding signal (z-score),[17],-0.3
same,glycan array binding signal (z-score),[18],-0.219
same,glycan array binding signal (z-score),[19],-0.348
same,glycan array binding signal (z-score),[20],1.13
same,glycan array binding signal (z-score),[21],0.027
same,glycan array binding signal (z-score),[22],-0.34
same,glycan array binding signal (z-score),Neu5Ac(a2-8)Neu5Ac,-0.093
same,glycan array binding signal (z-score),[23],-0.347
same,glycan array binding signal (z-score),[24],-0.144
